# In PubChem BioAssay:
# The source made the active and inactive calls. Unless noted, how the calls were made is not given here.
# Legend:
# [1] = Brca1-Bard1 BiLC signal decrease – luminescence, single concentration, counter-screen for Mdm2/MdmX interaction inhibitor project, confirmation (AID 504668); conditions: Brca1/Bard1 bimolecular luciferase complementation counterscreen, at 8 µM, stronger effect = higher value
# PEG-3 [2] = target: PEG-3 (UniProt Q6IN02); experiment: inhibition of PEG-3 promoter-driven reporter – cell-based, HeLa, luciferase, CREF/GAPDH counter-screen panel, dose response (AID 624167); conditions: CREF/GAPDH counter-screens; HeLa PEG-Prom luciferase reporter, overnight, run 1, dose range 1, at 100 µM (top of the series) unless noted
# PEG-3 [3] = target: PEG-3 (UniProt Q6IN02); experiment: as above; conditions: CREF/GAPDH counter-screens; HeLa PEG-Prom luciferase reporter, overnight, run 2, dose range 1, at 100 µM (top of the series) unless noted
# Rat fibroblasts (CREF) [4] = experiment: as above; conditions: CREF/GAPDH counter-screens; run 1, dose range 1, at 100 µM (top of the series)
# Rat fibroblasts (CREF) [5] = experiment: as above; conditions: CREF/GAPDH counter-screens; run 2, dose range 1, at 100 µM (top of the series)
# [6] = target: Tumor necrosis factor receptor superfamily member 10B (Homo sapiens) (UniProt O14763); experiment: viability loss of caspase-8 NB7 cells with TRAIL – with/without TRAIL, luminescence panel, confirmation (AID 651596; in the data active means activity above about 50%); conditions: NB7 neuroblastoma + caspase-8, TRAIL sensitization, NB7 Caspase-8, with TRAIL, mean of runs, at 10 µM, stronger effect = higher value
# [7] = as above; conditions: NB7 neuroblastoma + caspase-8, without TRAIL, NB7 Caspase-8, without TRAIL, mean of runs, at 10 µM
# [8] = NFkB reporter suppression in cystic fibrosis bronchial cells – cell-based, uHTS hits, panel, cytotoxicity readout, dose response (AID 624344); conditions: CF bronchial epithelial cells, PAF-induced NFkB reporter inhibition, with PAF, run 1; at 79 µM (top of the series) unless noted
# [9] = as above; conditions: CF bronchial epithelial cells, PAF-induced NFkB reporter inhibition, with PAF, run 2; at 79 µM (top of the series) unless noted
# Sequence of PEG-3 (Q6IN02 whole entry, looked up): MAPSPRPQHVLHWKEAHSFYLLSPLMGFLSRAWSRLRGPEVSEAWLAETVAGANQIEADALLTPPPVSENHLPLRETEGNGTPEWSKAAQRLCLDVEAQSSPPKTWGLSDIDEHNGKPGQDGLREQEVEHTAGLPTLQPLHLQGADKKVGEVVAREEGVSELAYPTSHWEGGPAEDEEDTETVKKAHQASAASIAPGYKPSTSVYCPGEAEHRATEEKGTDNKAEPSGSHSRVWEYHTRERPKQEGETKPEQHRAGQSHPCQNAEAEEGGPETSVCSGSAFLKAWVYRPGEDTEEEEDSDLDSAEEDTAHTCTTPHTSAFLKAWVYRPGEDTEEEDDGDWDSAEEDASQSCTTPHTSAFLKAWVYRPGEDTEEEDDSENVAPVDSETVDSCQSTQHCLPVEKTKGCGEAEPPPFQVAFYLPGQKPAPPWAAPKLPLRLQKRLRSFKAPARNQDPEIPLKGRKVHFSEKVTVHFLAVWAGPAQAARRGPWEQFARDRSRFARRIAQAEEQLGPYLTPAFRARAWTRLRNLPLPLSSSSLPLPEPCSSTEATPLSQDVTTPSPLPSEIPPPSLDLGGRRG
# Sequence of Tumor necrosis factor receptor superfamily member 10B (Homo sapiens) (O14763 whole entry, looked up): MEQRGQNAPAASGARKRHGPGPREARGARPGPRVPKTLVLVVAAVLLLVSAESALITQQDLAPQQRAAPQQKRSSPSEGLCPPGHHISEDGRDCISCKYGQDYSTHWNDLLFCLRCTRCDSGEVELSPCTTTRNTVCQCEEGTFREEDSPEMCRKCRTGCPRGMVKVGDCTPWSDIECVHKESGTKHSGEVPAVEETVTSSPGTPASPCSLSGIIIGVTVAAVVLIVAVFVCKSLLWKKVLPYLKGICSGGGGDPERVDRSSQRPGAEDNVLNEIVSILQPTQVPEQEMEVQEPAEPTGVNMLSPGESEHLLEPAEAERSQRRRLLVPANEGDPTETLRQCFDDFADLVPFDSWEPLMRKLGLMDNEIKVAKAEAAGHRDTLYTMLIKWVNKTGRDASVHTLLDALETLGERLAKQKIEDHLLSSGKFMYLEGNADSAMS
smiles,measurement,setting,value
CC(C)(C)c1ccc(C(=O)O/N=C(\N)c2ccccn2)cc1,inhibition,[1],28% (active)
same,inhibition,PEG-3 [2],102%
same,inhibition,PEG-3 [3],99%
same,inhibition,Rat fibroblasts (CREF) [4],101%
same,inhibition,Rat fibroblasts (CREF) [5],99.9%
same,activity,[6],99.8%
same,activity,[7],99.8%
COc1ccc(-c2cncnc2-c2ccc(OC)cc2O)cc1,inhibition,[1],27.2% (active)
same,inhibition,[8],101%
same,inhibition,[9],93.5%
CC(C)(C)c1ccc(Cn2c(=O)cnc3ccccc32)cc1,inhibition,[1],25.9% (active)
same,inhibition,PEG-3 [2],100%
same,inhibition,PEG-3 [3],100%
same,inhibition,Rat fibroblasts (CREF) [4],98.2%
same,inhibition,Rat fibroblasts (CREF) [5],84.5%
CN(C(=O)OC(C)(C)C)c1ccc(-c2nc3ccccc3s2)cc1,inhibition,[1],24.8% (active)
same,inhibition,PEG-3 [2],96.5%
same,inhibition,PEG-3 [3],98.2%
same,activity,[6],92.6%
same,activity,[7],91.2%
O=C(NCCc1ccccc1)c1ccc2c(c1)OCCO2,inhibition,[1],27.8% (active)
same,inhibition,PEG-3 [2],94.6%
same,inhibition,PEG-3 [3],97.9%
same,inhibition,Rat fibroblasts (CREF) [4],99%
same,inhibition,Rat fibroblasts (CREF) [5],98.4%
same,activity,[6],89.7%
same,activity,[7],90.2%
Cc1cc(NC(c2ccc(Cl)cc2)c2ccc3cccnc3c2O)no1 (configuration not stated),inhibition,[1],27.4% (active)
same,inhibition,PEG-3 [2],37.1%
same,inhibition,PEG-3 [3],87.1%
same,inhibition,Rat fibroblasts (CREF) [4],37.2%
same,inhibition,Rat fibroblasts (CREF) [5],44.8%
Cc1cnc(NC(=O)c2ccc3c(c2)OCCO3)s1,inhibition,[1],28.6% (active)
same,inhibition,PEG-3 [2],98.1%
same,inhibition,PEG-3 [3],97%
same,inhibition,Rat fibroblasts (CREF) [4],100%
same,inhibition,Rat fibroblasts (CREF) [5],99.6%
same,activity,[6],98.2%
same,activity,[7],98.5%
Cc1cccc(Nc2ncnc3ccc(Br)cc23)c1,inhibition,[1],25.6% (active)
same,inhibition,[8],103%
same,inhibition,[9],110%
Clc1cncc(Cl)c1N/N=C/c1ccncc1,inhibition,[1],27.6% (active)
same,inhibition,[8],105%
same,inhibition,[9],118%
COc1ccc(C(NC(=O)C(C)C)c2ccc3cccnc3c2O)cc1 (configuration not stated),inhibition,[1],28.9% (active)
same,inhibition,PEG-3 [2],67.9%
same,inhibition,PEG-3 [3],60.6%
same,inhibition,Rat fibroblasts (CREF) [4],75.6%
same,inhibition,Rat fibroblasts (CREF) [5],61.5%
CCCN(CCC)c1ncnc2nc[nH]c12,inhibition,[1],34.6% (active)
same,inhibition,[8],109%
same,inhibition,[9],108%
FC(F)(F)c1nnc2c(Sc3ccc(Cl)cc3)nc3ccccc3n12,inhibition,[1],31.6% (active)
same,inhibition,[8],98%
same,inhibition,[9],109%
Cc1[nH]nc2ncc(C(=O)c3ccccc3O)cc12,inhibition,[1],30.4% (active)
same,inhibition,[8],109%
same,inhibition,[9],92.1%
Cn1c(=O)c2c(nc(Oc3ccc4ccccc4c3)n2C)n(C)c1=O,inhibition,[1],33.6% (active)
same,inhibition,[8],93.3%
same,inhibition,[9],81.7%
Cn1nnnc1Sc1ncnc2scc(-c3ccc[nH]3)c12,inhibition,[1],29.2% (active)
same,inhibition,[8],66.8%
same,inhibition,[9],61.6%
CC(C)c1nc(NCCO)c(C#N)c2c1CCCC2,inhibition,[1],35% (active)
same,inhibition,[8],112%
same,inhibition,[9],103%
COc1cc2cncc(Cc3ccc(Cl)cc3)c2cc1OC,inhibition,[1],26.2% (active)
same,inhibition,[8],104%
same,inhibition,[9],109%
COc1ccc2[nH]c3c(c2c1)CCNC3=O,inhibition,[1],34.4% (active)
same,inhibition,[8],103%
same,inhibition,[9],103%
Cc1cc(N2CCOCC2)c2c(N)c(Br)cc(C)c2n1,inhibition,[1],35.4% (active)
same,inhibition,[8],118%
same,inhibition,[9],97.8%
O=C(Nc1cccc2[nH]ncc12)c1ccc(F)cc1,inhibition,[1],25% (active)
same,inhibition,[8],102%
same,inhibition,[9],95.5%
Cc1[nH]nc2nc(SCC(=O)NCCC3=CCCCC3)n(-c3ccc(Br)cc3)c(=N)c12,inhibition,[1],31.1% (active)
same,inhibition,[8],100%
same,inhibition,[9],111%
same,activity,[6],58.5%
same,activity,[7],88.4%
Cc1cccc(CNc2ncnc3ccc(-c4ccoc4)cc23)c1,inhibition,[1],23.8% (active)
same,inhibition,[8],114%
same,inhibition,[9],106%
CC(C)CN=C(NS(=O)(=O)c1ccccc1)C(Cl)(Cl)Cl,inhibition,[1],35.9% (active)
same,inhibition,[8],102%
same,inhibition,[9],112%
COc1ccc(-c2cn[nH]c2-c2ccc(O)cc2O)cc1,inhibition,[1],25.3% (active)
same,inhibition,[8],104%
same,inhibition,[9],112%
COc1cccc(NC(=O)Nc2nnc(CC(=O)NCc3ccccc3)s2)c1,inhibition,[1],35.1% (active)
same,inhibition,[8],79.8%
same,inhibition,[9],83.7%
OCCCNc1ncnc2scc(-c3ccc(Cl)cc3)c12,inhibition,[1],33.2% (active)
same,inhibition,[8],115%
same,inhibition,[9],103%
COc1ccc(-c2csc3ncnc(NCCO)c23)cc1,inhibition,[1],26.2% (active)
same,inhibition,[8],104%
same,inhibition,[9],113%
CCOc1ccc(-n2c(C)c(C(C)=O)c3cc(O)ccc32)cc1,inhibition,[1],31.2% (active)
same,inhibition,[8],90%
same,inhibition,[9],88.2%
COc1ccc2cc(C(N)=O)c(=Nc3ccc(C)cc3)oc2c1,inhibition,[1],35.2% (active)
same,inhibition,[8],87.6%
same,inhibition,[9],75.7%
Clc1cccc(Nc2ncnc3ccc(Br)cc23)c1,inhibition,[1],35.6% (active)
same,inhibition,[8],109%
same,inhibition,[9],104%
